Inconclusive results are not listed. Activity calls are given as the source filed them. Unless noted, calls come from the whole dose curve.

Assay [1] addresses Androgen receptor (Homo sapiens) (UniProt P10275). Description: qHTS assay for small molecule antagonists of androgen receptor signaling (AID 588516; active = well fitted curve in the direction sought with a large enough effect in the signal ratio, with a control signal flat, not every such curve was filed as active; the % refers to the signal ratio; note: % is set by controls: 0 for no effect and ±100 for the full control effect). Summed up: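 AR-UAS-bla-GripTite HEK 293 cells (2000/well, 5 h at 37 C) received compound titrations, then R1881 at 10 nM final; after 16 h at 37 C, CCF4 dye 2 h RT, beta-lactamase fluorescence read; IC50 from Hill fits.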
On the technique in general: qHTS replaces the single test concentration by a dilution series.

Assay [2] is described as follows: qHTS assay for small molecule antagonists of peroxisome proliferator-activated receptor delta signaling (AID 588535; active = well fitted inhibition curve with a large enough effect in the signal ratio, with a control signal flat, not every such curve was filed as active; the % refers to the signal ratio;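 for max response: cells co-treated with a PPAR-delta agonist as stimulator during compound exposure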). To be noted: HEK293T PPARd-UAS-bla, beta-lactamase FRET ratio, 18 h; 460 nm channel. The essentials: (§1)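 Cells were seeded at 4000 per well in assay medium containing 2% charcoal/dextran FBS and held 5 hrs at 37 C. Compounds were then added for 18 hrs. CCF4 substrate was applied for 2 hrs at room temperature before fluorescence reading.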

Assay [3] deals with Peroxisome proliferator-activated receptor delta (Homo sapiens) (UniProt Q03181). The assay is described as above. Summed up:
as §1

The target in assay [4] is Peroxisome proliferator-activated receptor gamma (Homo sapiens) (UniProt P37231). Description: qHTS assay for small molecule agonists of peroxisome proliferator-activated receptor gamma signaling (AID 588536; active = well fitted curve in the direction sought with a large enough effect in the signal ratio, with a control signal flat, not every such curve was filed as active; the % refers to the signal ratio;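 note: 0% = DMSO basal wells and 100% = rosiglitazone at 2 µM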). Summed up: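 Test agents, titrated, stimulated HEK293 UAS-bla cells overnight (16 h, 37 C). Substrate CCF4 was then added for two hours at room temperature before fluorescence reading.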
Chain of Peroxisome proliferator-activated receptor gamma (Homo sapiens) (P37231 whole entry, looked up): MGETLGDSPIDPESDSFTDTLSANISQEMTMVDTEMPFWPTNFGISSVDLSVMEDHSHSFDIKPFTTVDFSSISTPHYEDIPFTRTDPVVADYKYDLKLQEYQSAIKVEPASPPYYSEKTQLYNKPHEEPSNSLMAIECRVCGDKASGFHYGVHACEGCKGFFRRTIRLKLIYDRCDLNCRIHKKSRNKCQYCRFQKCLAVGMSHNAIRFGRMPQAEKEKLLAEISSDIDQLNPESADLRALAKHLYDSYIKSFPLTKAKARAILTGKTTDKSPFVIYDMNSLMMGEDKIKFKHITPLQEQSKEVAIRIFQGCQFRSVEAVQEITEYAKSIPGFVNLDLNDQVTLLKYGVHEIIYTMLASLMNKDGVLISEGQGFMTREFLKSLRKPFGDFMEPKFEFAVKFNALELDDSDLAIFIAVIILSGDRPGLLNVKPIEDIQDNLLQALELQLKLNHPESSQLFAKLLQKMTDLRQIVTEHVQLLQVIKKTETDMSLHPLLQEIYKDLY

Assay [5] shares this target. Description: qHTS assay for small molecule antagonists of peroxisome proliferator-activated receptor gamma signaling (AID 588537; active = well fitted inhibition curve with a large enough effect in the signal ratio, with a control signal flat, not every such curve was filed as active; the % refers to the signal ratio;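 note: reporter cells co-stimulated with 50 nM rosiglitazone agonist during compound treatment; % of control where 0% means no effect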). Summed up:
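Step one: plate 3000 HEK293 UAS-bla cells per well in medium with 1% stripped serum and hold 6-6.5 h at 37 C. Step two: add compound and 50 nM agonist for 16 h. Step three: CCF4 loading, fluorescence read.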

For assay [6], the target named is Vitamin D3 receptor (Homo sapiens) (UniProt P11473). The experiment in a line: qHTS assay for small molecule antagonists of vitamin D receptor signaling (AID 588541).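 Note: receptor activated by calcitriol during compound treatment; series mostly up to about 77 µM; % is set by controls: 0 for no effect and ±100 for the full control effect.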 Summed up: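 VDR-UAS-bla HEK293T cells in 2% charcoal-stripped FBS were stimulated with 1-alpha,25-dihydroxyvitamin D3 (3 nM final) plus compound for 16 h at 37 C. The beta-lactamase CCF4 readout was normalized to 50 nM agonist and DMSO, and Hill fits gave IC50.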

For assay [7] the target is unchanged. Description: qHTS assay for small molecule agonists of vitamin D receptor signaling (AID 588543).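 Note: 0% = DMSO basal and 100% = reference agonist control.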 Summed up: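 GeneBLAzer VDR-UAS-bla HEK293T cells in 2% charcoal-stripped FBS medium were dosed with compound titrations for 16 h at 37 °C; CCF4 β-lactamase readout (405 nm ex, 460/530 nm em). EC50 and efficacy from Hill fits, normalized to 50 nM calcitriol (100%) and DMSO (0%).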

Assay [8] in a line: qHTS assay for small molecule agonists of retinoid X receptor alpha signaling (AID 588544).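 For activation: 0% = DMSO basal wells and 100% = reference agonist.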 To be noted: HEK293T RXRa-UAS-bla, beta-lactamase reporter, 18 h; 530 nm emission.
Assay [9] deals with Retinoic acid receptor RXR-alpha (Homo sapiens) (UniProt P19793). The assay is described as above.
Chain of Retinoic acid receptor RXR-alpha (Homo sapiens) (P19793 whole entry, looked up): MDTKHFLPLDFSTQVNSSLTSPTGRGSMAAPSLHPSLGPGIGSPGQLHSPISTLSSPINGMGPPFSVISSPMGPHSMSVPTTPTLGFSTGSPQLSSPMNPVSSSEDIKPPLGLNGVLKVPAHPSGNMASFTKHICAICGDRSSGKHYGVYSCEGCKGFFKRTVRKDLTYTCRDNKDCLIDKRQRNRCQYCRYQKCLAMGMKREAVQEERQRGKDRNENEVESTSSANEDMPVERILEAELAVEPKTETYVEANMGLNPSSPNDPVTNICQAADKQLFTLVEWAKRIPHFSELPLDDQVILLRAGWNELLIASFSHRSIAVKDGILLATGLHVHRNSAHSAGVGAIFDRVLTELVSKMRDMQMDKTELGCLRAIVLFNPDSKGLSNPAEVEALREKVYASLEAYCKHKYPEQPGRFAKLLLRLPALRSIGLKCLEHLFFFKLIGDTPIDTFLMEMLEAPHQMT
In assay [10] the target is Thyroid hormone receptor beta (Homo sapiens) (UniProt P10828). Description: qHTS assay for small molecule agonists of thyroid hormone receptor beta signaling (AID 588545). The essentials: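 In this cell-based screen, titrated compounds act on HEK 293 cells held in medium with 2% charcoal/dextran FBS, NEAA and pyruvate for 18 hrs at 37 C. Responses are expressed relative to T3 (10 nM) as 100% and basal DMSO as 0%.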
Chain of Thyroid hormone receptor beta (Homo sapiens) (P10828 whole entry, looked up): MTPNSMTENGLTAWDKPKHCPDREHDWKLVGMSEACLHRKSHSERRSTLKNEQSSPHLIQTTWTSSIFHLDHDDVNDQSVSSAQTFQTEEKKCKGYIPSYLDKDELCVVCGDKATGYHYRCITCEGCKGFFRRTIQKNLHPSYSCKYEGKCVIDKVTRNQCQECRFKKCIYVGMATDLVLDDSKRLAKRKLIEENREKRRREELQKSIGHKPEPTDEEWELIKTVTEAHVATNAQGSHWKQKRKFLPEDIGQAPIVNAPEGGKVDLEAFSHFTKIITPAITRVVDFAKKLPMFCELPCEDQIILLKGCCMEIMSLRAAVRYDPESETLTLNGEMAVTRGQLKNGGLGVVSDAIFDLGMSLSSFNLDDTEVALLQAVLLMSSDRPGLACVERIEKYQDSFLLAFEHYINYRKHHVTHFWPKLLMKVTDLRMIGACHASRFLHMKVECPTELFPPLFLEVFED

Assay [11] can be described thus: qHTS assay for small molecule antagonists of retinoid X receptor alpha signaling (AID 588546; active = well fitted inhibition curve with a large enough effect in the signal ratio, with a control signal flat, not every such curve was filed as active; the % refers to the signal ratio;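 note: cells stimulated with 9-cis-retinoic acid as agonist; % is set by controls: 0 for no effect and ±100 for the full control effect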). To be noted: HEK293T RXRa-UAS-bla, beta-lactamase ratio, antagonist mode; measured here: W530 green channel, cytotoxicity proxy. The essentials:
(§2)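 Beta-lactamase reporter inhibition, read as CCF4 fluorescence ratio (ex 405, em 460/530 nm) after 2 h at RT. HEK293T UAS-bla cells, 2500/well, were stimulated with 9-cis-RA at 500 or 100 nM final alongside test compound for 18 h at 37 C.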

The target of assay [12] is Retinoic acid receptor RXR-alpha (Homo sapiens) (UniProt P19793). Described as above. The following applies: HEK293T RXRa-UAS-bla, beta-lactamase ratio, antagonist mode. Summed up: as §2
Assay [13] concerns the target Thyroid hormone receptor beta (Homo sapiens) (UniProt P10828). The experiment in a line: qHTS assay for small molecule antagonists of thyroid hormone receptor beta signaling (AID 588547; active = well fitted inhibition curve with a large enough effect in the signal ratio, with a control signal flat, not every such curve was filed as active; the % refers to the signal ratio;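 note: cells stimulated with 0.4 nM T3 agonist during compound exposure; series mostly up to about 77 µM; % is set by controls: 0 for no effect and ±100 for the full control effect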). To be noted: TR-UAS-bla HEK293, beta-lactamase ratio, antagonist mode, 18 h. Summed up:
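TR-UAS-bla GripTite HEK293 cells in 2% charcoal/dextran FBS medium; compounds 0.59 nM to 92 uM with T3 at 0.4nM final, 18 h at 37 C. Beta-lactamase read by CCF4 fluorescence (460/530 nm); Hill fits gave IC50 and efficacy.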

The target of assay [14] is Voltage-gated inwardly rectifying potassium channel KCNH2 (Homo sapiens) (UniProt Q12809). The experiment in a line: qHTS Assay for Small Molecule Inhibitors of the Human hERG Channel Activity (AID 588834; active = well fitted inhibition curve with a large enough effect;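 note: top concentration of the series differs between compounds; % is set by controls: 0 for no effect and ±100 for the full control effect; lower thallium flux fluorescence means stronger hERG block; nearly all actives have a fitted effect of over 50% in size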). The essentials:
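U2OS cells transduced with hERG via BacMam (MOI ~100), plated 2000/well, loaded with FluxOR thallium dye, compound ~10 min, then stimulation buffer; fluorescence decrease read kinetically; AC50 from Hill fits.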

The nature of assay [15]: qHTS assay for small molecule agonists of the antioxidant response element (ARE) signaling pathway (AID 651741; active = well fitted activation curve with a large enough effect in the signal ratio; the % refers to the signal ratio; note: % of control where 0% means no effect). The essentials:
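HepG2 ARE-bla cells plated at 2,000 cells/well and incubated 5 h at 37 C/5% CO2 received 23 nL compound in DMSO. After 16 h at 37 C, LiveBLAzer B/G FRET substrate was applied for 2 h at room temperature and fluorescence read.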

A short description of assay [16]: qHTS assay for small molecule activators of the p53 signaling pathway (AID 651743; active = well fitted activation curve with a large enough effect in the signal ratio, not every such curve was filed as active; the % refers to the signal ratio; note: series mostly up to about 92 µM; % of control where 0% means no effect). The following applies: HCT-116 p53RE-bla, beta-lactamase FRET ratio, 16 h; stronger effect = higher value. The essentials: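 HCT-116 p53RE-bla, 4,000 cells/well; 5 h settle; cpd/DMSO 16 h, 37 C; LiveBLAzer B/G 2 h RT; fluorescence intensity.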
The nature of assay [17]: qHTS assay for small molecule activators of the nuclear factor-kappa B (NF-kB) signaling pathway (AID 651749; active = well fitted activation curve with a large enough effect in the signal ratio; the % refers to the signal ratio; note: series mostly up to about 77 µM; % of control where 0% means no effect). To be noted: NF-kB-bla ME-180 cells, beta-lactamase FRET ratio, 16 h; stronger effect = higher value. The essentials:
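Incubation lasted 16 hr at 37C in 5% CO2 after 23 nL compound addition to ME-180 NF-kB-bla cells. Activation appears as beta-lactamase-mediated FRET loss.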

For assay [18], the target named is Bile acid receptor (Homo sapiens) (UniProt Q96RI1). The experiment in a line: qHTS assay for small molecule antagonists of farnesoid X receptor signaling (AID 588526). Note: % is set by controls: 0 for no effect and ±100 for the full control effect. Summed up: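 Antagonist mode: titrated compounds tested against chenodeoxycholic acid stimulation (normalized to 50 uM CDCA and DMSO) in GeneBLAzer HEK293T cells for 16 h. Beta-lactamase read by CCF4 fluorescence; IC50 from Hill fits.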
Chain of Bile acid receptor (Homo sapiens) (Q96RI1 whole entry, looked up): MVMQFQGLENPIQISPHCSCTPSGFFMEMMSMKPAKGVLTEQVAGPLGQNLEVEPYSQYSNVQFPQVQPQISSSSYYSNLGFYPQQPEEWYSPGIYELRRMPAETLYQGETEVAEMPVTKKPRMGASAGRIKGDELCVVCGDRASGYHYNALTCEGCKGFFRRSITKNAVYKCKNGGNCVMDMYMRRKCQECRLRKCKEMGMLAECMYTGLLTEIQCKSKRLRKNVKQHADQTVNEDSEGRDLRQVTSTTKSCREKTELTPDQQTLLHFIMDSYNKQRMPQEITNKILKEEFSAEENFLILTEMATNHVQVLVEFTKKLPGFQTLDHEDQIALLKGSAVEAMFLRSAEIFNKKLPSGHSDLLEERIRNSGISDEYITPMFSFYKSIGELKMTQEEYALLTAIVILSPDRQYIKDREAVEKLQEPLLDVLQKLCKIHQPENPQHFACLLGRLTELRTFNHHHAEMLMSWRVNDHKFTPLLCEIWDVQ

Assay [19] concerns the target Glucocorticoid receptor (Homo sapiens) (UniProt P04150). Description: qHTS assay for small molecule agonists of glucocorticoid receptor signaling (AID 588532; active = well fitted curve in the direction sought with a large enough effect in the signal ratio, with a control signal flat; the % refers to the signal ratio;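 note: 100% = dexamethasone at 0.1 µM and 0% = DMSO only wells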). The following applies: HeLa MMTV-bla, beta-lactamase ratio, agonist, 18 h; stronger effect = higher value; percent of dexamethasone control, DMSO zero. The essentials: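 HeLa GRE-bla reporter cells; 18 h compound exposure at 37 C; 2 h CCF4 loading at room temperature; fluorescence at 460 and 530 nm; EC50 by Hill equation.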

For assay [20] the target is unchanged. The experiment in a line: qHTS assay for small molecule antagonists of glucocorticoid receptor signaling (AID 588533; active = well fitted inhibition curve with a large enough effect in the signal ratio, with a control signal flat, not every such curve was filed as active; the % refers to the signal ratio; note: % is set by controls: 0 for no effect and ±100 for the full control effect). Summed up: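 Antagonist-mode qHTS: compound titrations added to GRE-bla HeLa cells, then dexamethasone 2 nM final; 18 h, 37 C. CCF4 FRET fluorescence normalized to dexamethasone and DMSO; IC50 from Hill fit.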

Chain of Glucocorticoid receptor (Homo sapiens) (P04150 whole entry, looked up): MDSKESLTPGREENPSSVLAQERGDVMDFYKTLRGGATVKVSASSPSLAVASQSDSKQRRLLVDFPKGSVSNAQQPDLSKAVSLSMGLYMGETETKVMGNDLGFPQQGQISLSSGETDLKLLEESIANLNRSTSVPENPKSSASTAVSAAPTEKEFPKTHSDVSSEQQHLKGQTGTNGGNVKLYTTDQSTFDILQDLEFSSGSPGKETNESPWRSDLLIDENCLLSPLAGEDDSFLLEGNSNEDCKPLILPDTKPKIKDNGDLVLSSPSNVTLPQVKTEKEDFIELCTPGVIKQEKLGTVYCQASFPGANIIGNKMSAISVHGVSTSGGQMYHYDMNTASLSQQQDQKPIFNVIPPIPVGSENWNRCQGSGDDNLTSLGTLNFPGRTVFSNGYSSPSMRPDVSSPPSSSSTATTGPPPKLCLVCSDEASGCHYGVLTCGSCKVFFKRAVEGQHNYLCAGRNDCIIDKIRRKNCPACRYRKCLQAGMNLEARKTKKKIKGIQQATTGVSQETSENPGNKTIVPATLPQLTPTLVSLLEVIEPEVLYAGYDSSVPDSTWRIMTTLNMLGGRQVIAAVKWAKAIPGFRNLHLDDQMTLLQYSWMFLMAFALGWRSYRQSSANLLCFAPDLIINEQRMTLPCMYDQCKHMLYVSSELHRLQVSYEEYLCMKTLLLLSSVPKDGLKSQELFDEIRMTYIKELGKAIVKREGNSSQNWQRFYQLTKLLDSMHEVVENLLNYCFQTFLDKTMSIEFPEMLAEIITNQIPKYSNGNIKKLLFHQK
Chain of Androgen receptor (Homo sapiens) (P10275 whole entry, looked up): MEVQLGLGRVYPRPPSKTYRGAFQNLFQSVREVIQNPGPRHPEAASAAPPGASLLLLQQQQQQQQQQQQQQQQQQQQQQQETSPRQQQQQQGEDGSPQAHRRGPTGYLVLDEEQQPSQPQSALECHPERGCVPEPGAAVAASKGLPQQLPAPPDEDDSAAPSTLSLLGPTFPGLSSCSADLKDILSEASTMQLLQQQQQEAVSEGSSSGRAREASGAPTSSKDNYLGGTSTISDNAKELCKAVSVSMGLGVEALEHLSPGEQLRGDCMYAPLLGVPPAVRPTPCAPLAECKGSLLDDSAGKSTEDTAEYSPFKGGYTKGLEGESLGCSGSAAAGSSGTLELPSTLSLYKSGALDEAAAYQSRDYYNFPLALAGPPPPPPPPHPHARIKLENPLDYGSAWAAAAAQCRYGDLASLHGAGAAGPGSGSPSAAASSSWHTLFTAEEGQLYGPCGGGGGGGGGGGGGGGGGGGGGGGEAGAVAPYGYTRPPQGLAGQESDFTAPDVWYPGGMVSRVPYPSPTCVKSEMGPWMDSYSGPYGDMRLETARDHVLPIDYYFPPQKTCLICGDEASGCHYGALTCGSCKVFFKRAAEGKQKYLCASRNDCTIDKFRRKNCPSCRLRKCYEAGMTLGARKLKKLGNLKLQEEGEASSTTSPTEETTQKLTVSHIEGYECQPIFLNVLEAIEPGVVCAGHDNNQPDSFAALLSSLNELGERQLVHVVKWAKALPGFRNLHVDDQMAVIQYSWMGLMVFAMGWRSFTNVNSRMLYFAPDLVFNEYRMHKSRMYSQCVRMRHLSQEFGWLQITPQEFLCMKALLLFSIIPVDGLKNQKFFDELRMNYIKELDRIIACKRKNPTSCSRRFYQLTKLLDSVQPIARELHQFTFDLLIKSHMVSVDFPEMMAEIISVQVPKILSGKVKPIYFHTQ
Chain of Voltage-gated inwardly rectifying potassium channel KCNH2 (Homo sapiens) (Q12809 whole entry, looked up): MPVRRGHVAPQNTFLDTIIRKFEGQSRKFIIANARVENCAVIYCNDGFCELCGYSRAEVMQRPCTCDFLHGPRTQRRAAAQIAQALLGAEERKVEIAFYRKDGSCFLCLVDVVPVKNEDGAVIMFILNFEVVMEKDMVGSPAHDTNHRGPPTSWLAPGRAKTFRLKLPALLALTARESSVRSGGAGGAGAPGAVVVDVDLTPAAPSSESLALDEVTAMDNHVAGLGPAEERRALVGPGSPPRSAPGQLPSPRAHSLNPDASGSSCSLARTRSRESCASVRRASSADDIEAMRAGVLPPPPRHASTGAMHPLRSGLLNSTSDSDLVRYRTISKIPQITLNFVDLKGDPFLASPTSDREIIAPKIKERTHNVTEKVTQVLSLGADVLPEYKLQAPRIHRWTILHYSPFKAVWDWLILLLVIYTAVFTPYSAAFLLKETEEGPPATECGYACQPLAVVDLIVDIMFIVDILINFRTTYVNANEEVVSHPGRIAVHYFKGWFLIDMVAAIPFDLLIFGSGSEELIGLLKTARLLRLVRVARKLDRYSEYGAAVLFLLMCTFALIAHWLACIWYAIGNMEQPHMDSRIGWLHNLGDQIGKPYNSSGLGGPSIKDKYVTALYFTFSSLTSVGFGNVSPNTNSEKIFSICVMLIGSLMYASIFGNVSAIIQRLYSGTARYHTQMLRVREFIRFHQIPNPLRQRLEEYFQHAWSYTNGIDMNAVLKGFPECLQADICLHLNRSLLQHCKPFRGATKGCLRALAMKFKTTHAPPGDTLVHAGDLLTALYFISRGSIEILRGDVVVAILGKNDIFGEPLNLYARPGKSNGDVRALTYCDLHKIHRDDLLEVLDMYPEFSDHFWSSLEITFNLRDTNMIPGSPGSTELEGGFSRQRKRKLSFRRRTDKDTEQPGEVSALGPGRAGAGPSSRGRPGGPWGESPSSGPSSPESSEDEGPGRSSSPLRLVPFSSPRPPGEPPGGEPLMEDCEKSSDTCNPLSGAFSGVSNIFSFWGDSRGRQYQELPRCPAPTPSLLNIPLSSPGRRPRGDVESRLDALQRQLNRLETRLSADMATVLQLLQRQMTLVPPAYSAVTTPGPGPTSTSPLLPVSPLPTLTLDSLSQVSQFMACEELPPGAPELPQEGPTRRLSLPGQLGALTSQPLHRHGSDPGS

As for `Cc1cccc(C(=O)O)c1`, the result in assay [1], in [4], in assay [5], in [6], in assay [7] and in assay [9] was inactive. Moreover, the molecule was classed as inactive in assay [10]. For the same molecule, the max response in [2] is -5.23%; in assay [8], -7.73%; in assay [11], -2.27%; in [12], 12.5% (inactive). Moreover, the Potency entry in assay [3], in assay [14] and in [15] was “inactive” throughout. The activity change % (negative = inhibition) in [13] is 2.36% (inactive). Besides, the activation is -0.475% (inactive) in [16] and 0.0626% (inactive) in [17].

Consider `CCCCCCCCC/C=C/CC1CC(=O)OC1=O` (configuration not stated), for which the outcome in assay [1], in [18], in assay [20], in [4], in [6] and in assay [7] was inactive. Further, the call in [9] and in assay [10] was inactive. Further, the figures for the activation in assay [19], in assay [16] and in assay [17] were 0.907% (inactive), 3.69% (inactive) and -0.282% (inactive), respectively. The max response was -0.831% in [8], 1.93% in assay [11] and 19.9% (inactive) in [12]. In addition, the activity change % (negative = inhibition) in assay [13] is 2.72% (inactive). In addition, the Potency entry in assay [14] is “inactive”.

Turning to `CCCOCC(C)OCC(C)O` (configuration not stated), the result in assay [1], in assay [18], in assay [20], in assay [4], in [6] and in [7] was inactive. Besides, the molecule was called inactive in assay [9] and in assay [10]. The max response was -11.5% in [2], -0.324% in [8] and -4.87% in assay [11]. For the same molecule, the Potency entry in [3], in assay [14] and in [15] was “inactive” each time. The activity change % (negative = inhibition) in assay [13] was 6.45% (inactive). For the same molecule, the activation in assay [16] is -5.61% (inactive); in assay [17], -1.44% (inactive).

Regarding `CC(O)CC(C)O` (configuration not stated), the result in assay [18], in [20], in assay [4], in assay [5], in assay [6] and in assay [7] was inactive. For the same molecule, in assay [9], the molecule was classed as inactive. In addition, the activation in assay [19] is 0.893% (inactive); in assay [17] it was -0.133% (inactive). The max response was 7.44% in assay [2], -6.63% in assay [8], 14.5% in assay [11] and 3.51% (inactive) in assay [12]. Besides, the Potency result in assay [3], in assay [14] and in assay [15] was “inactive” throughout. Moreover, the activity change % (negative = inhibition) in assay [13] was -2.07% (inactive).

In the case of `O=C(O)c1ccccc1[N+](=O)[O-]`, the molecule was called inactive in [18], in assay [20], in assay [4], in [5], in assay [6] and in [7]. Besides, the result in assay [9] and in assay [10] was inactive. In addition, the values for the activation in assay [19], in assay [16] and in assay [17] were 7.49% (inactive), 2% (inactive) and 0.408% (inactive), respectively. Moreover, the results for the max response in [8] and in assay [11] were -10.1% and -4.69%, respectively. For the same molecule, in assay [13], the activity change % (negative = inhibition) was 6.51% (inactive). The Potency result in [14] is “inactive”.

On to `CC(=O)Nc1ccc(N)cc1`, for which the call in [18], in assay [20], in assay [4], in [5], in assay [6] and in assay [7] was inactive. Further, the result in assay [9] was inactive. Also, the activation was 1.17% (inactive) in [19], 0.791% (inactive) in [16] and -0.653% (inactive) in [17]. The max response in assay [8] is -9.56%; in assay [11], 6.27%; in assay [12], 0.952% (inactive). Moreover, the Potency result in assay [14] was “inactive”.

In the case of `CSCCC=O`, the molecule was called inactive in [18], in [20], in [4], in assay [6], in assay [7] and in assay [9]. Besides, the activation in assay [19] is -3.21% (inactive); in assay [16], -3.46% (inactive); in [17] it was 0.77% (inactive). The max response in [2] was -13.1%; in [8], -12.2%; in assay [11], -2.47%; in assay [12], 16.4% (inactive). In addition, the Potency entry in assay [3], in assay [14] and in assay [15] was “inactive” each time.

Values taken from PubChem BioAssay (NCATS).
